hNpr1 antagonist = Natriuretic polypeptide receptor (hNpr1) antagonism - Primary qHTS; Potency, µM (highest dose often 46.3 µM), inactives show at the top dose activity change, negative = inhibition, most hits filed as inhibitors; actives 1.6% (n = 76,000); HEK293 hNpr1 GloSensor cGMP, ANP-stimulated luminescence; calls by dose curve; also: nearly all actives have a fitted effect of over 60% in size
Target sequence (P16066 whole entry, looked up): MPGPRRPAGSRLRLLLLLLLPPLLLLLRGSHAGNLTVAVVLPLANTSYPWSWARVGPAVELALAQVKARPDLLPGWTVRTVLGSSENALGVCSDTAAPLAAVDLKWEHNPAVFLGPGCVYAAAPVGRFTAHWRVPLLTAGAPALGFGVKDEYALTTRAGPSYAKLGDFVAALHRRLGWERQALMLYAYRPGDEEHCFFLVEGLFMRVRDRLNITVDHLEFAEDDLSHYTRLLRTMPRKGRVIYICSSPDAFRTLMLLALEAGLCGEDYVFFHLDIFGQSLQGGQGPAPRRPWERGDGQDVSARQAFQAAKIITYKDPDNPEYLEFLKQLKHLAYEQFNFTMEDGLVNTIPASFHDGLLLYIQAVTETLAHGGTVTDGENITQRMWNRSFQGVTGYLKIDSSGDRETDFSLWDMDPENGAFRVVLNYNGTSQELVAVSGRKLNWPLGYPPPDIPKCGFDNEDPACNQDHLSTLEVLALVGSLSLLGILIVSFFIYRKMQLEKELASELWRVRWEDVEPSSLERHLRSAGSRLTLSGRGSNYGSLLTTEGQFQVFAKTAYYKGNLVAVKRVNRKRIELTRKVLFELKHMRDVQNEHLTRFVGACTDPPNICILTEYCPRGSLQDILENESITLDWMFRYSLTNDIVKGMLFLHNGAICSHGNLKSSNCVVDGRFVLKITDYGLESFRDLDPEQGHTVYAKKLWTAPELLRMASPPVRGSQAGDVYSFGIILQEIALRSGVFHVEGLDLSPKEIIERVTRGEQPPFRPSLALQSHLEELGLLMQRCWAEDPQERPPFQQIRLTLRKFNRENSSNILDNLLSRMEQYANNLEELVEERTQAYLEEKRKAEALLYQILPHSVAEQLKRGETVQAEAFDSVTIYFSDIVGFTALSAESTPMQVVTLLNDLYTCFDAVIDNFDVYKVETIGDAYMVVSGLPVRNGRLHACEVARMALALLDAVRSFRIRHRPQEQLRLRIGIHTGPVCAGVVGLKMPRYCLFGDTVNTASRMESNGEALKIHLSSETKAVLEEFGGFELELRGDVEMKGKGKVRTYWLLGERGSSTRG
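Compound pre-incubated 30 min at room temperature on GloSensor-loaded HEK293 cells stably carrying hNpr1 and the pGS-40F cGMP biosensor. Stimulation uses hNppA at 0.1 nM final; luminescence is taken at baseline and 20 min post-agonist.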
FLuc inh = Firefly luciferase inhibition profiling of diverse chemical library using quantitative high-throughput screening. Luciferin 4-monooxygenase (Photinus pyralis), P08659. purified P. pyralis luciferase, luminescence, biochemical. Potency, µM (top dose mostly 115 µM), hits mostly inhibitors. actives 2.5% (n = 76,000); also: nearly all actives have a fitted effect of over 65% in size
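Luminescence read by CCD imager after adding enzyme (10nM final) to wells holding compound, titrated in qHTS. Substrates 10uM each D-luciferin and ATP; buffer 50mM Tris acetate pH 7.5, 10mM Mg acetate, Tween-20, BSA.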
GPT2 inhibitor = Primary qHTS assay for inhibitors of Glutamate pyruvate transaminase 2 (GPT2). Alanine aminotransferase 2 (Homo sapiens), Q8TD30. Recombinant GPT2, coupled pyruvate oxidase/HRP Amplex Red fluorescence. Potency, µM (series often up to 57.7 µM), without a hit: at the top dose activity change, negative = inhibition, usual class: inhibitors. actives 0.25% (n = 100,000). AID 1671188, 2021; also: nearly all actives have a fitted effect of over 60% in size
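Recombinant GPT2 (10ng/uL) with 250uM a-KG and 2mM L-alanine, 30 min at room temperature, in HEPES pH 7.5 buffer. Pyruvate detected by pyruvate oxidase/HRP/Amplex Red fluorescence after 30 min in the dark; AOA (50uM) as positive control.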
NIH3T3 tox = Cytotoxic Profiling in NIH 3T3 Cell Line of Diverse Libraries Using Quantitative High-Throughput Screening. actives 4.3% (n = 94,000). NIH 3T3 viability, CellTiter-Glo ATP luminescence, 48-72 h. Potency, µM (highest dose often 96.7 µM), for inactives: at the top dose activity change, negative = cytotoxicity, usual class: inhibitors; also: nearly all actives have a fitted effect of over 55% in size
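First NIH 3T3 cells are plated at 400 cells/well; next compound is pinned in; then plates incubate 48 or 72 hr at 37 °C; finally CellTiter-Glo is added and luminescence read after 10 min.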
HEK293 tox = Cytotoxic Profiling in HEK 293 Cell Line of Diverse Libraries Using Quantitative High-Throughput Screening. actives 6.6% (n = 94,000). Potency, µM (highest dose often 115 µM), inactives show at the highest dose activity change, negative = cytotoxicity, actives largely listed as inhibitors. HEK 293 viability, ATP luminescence (CellTiter-Glo), 48-72 h. AID 1345083, 2018; also: nearly all actives have a fitted effect of over 60% in size
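Read-out: CellTiter-Glo ATP luminescence. Cells: HEK 293, 250 cells/well. Exposure: 48 or 72 hr, 37 degree Celsius.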
Starred values were filed as active, the others as inactive; i = inactive; ? = inconclusive; · = no result shown; [ ] = remark or other dose. An excerpt weighted towards active compounds, which were near 10% of everything screened. Unless noted, calls follow the shape of the dose curve; as a rule, active = well fitted curve in the direction sought with a large enough effect; inconclusive = small, poorly fitted or top-dose-only effect, or another doubt; inactive = no such curve, though single readings can be large; an effect the other way counts as inactive or inconclusive. % is scaled to controls: 0 for no effect and ±100 for the full control effect; potency is read from the fitted curve at half-maximal effect.

SMILES	hNpr1 antagonist	FLuc inh	GPT2 inhibitor	NIH3T3 tox	HEK293 tox
Cc1ccc(NC(=O)CN2C(=O)NC(c3ccc(Cl)cc3)C3=C2COC3=O)c(C)c1 (stereo not drawn)	-20%	i	0%	?	?
COc1cccc(-c2ccc(CN3CCCC(NC(=O)C(C)(C)C)C3)cc2)c1 (stereo not drawn)	·	·	-32%	?	50µM*
COc1ccc(-c2cn3cc(C(=O)N(C)C)nc3s2)cc1	·	·	-9%[88.5 µM]	89µM*	?
O=C(Nc1ccc([C@@H](O)[C@H]2COCC(=O)N2Cc2ccc(C(F)(F)F)cc2)cc1)C1CCCCC1	6%	i	-3%	?	?
COc1ccc(-c2noc([C@@H]3CCCN3C(=O)Cc3ccc(C)cc3)n2)cc1OC	-2%	i	i	?	?
Cc1cc(C)cc(-c2ccc(CN3CCCC3C(=O)NCCc3ccccc3)cc2)c1 (stereo not drawn)	·	·	-2%	32µM*	40µM*
CC1Oc2ccc(NS(=O)(=O)c3ccc(Cl)cc3)cc2CN(Cc2ccccc2F)C1=O (stereo not drawn)	?	i	i	35µM*	?
CN(C)c1ccc(C(=O)NC2CC(c3nnc(CO)n3C3CC3)C2)cn1 (stereo not drawn)	-1%	i	i	1%	3%
CC(C)NC(=O)c1ccc2c(c1)C1(CCN(CC3CC3)C1)CN2Cc1ccccc1 (stereo not drawn)	1%[70.6 µM]	i	i	89µM*	?
COCC1CN(Cc2ccc(C(C)C)cc2)CC12CCNCC2 (stereo not drawn)	-10%	i	i	?	45µM*
O=C(NCc1ccc(F)cc1)c1nc(-c2ccccc2)c2cnccn12	·	·	5%	?	?
O=C(NC1CCOCC1)[C@@H]1CCCN1c1ccnc2ccnn12	·	·	·	-28%[138 µM]	-10%[172 µM]
CSc1ccc(-c2cccc(CN3CCC(NC(=O)c4ccccc4Cl)CC3)c2)cc1	·	·	·	?	40µM*
COc1ccccc1CN1CCC2(CC1)OC(=O)N(Cc1ccccc1)C2(C)c1ccccc1 (stereo not drawn)	-12%	i	-6%	?	50µM*
CC(=O)c1ccc(NC(=O)Cn2c(N3CCc4ccccc4C3)nc(C)cc2=O)cc1	-27%	i	-14%	28µM*	35µM*
Cc1ccc(-c2cccc(CN3CCCC(NC(=O)c4c(C)noc4C)C3)c2)cc1Cl (stereo not drawn)	·	·	-8%	?	22µM*
COc1ccc2nc(C[C@@H]3C[C@@H](C(C)C)[C@H](CNC(=O)[C@@H]4CCCC[C@@H]4C(=O)O)C=C3C)[nH]c2c1	6%	i	i	-4%	3%
Fc1cc(Nc2ncc(-c3ccccc3)c3c2OCC3)cc(N2CCOCC2)c1	1%[70.6 µM]	i	3%[88.5 µM]	?	?
COc1ccc(-c2cc(C[C@H]3CNCC[C@H]3CC(=O)NCc3ccc(F)cc3)no2)cc1	-14%	i	i	?	?
Cc1ccc(-c2noc(-c3nnn4c3COC(c3ccc(C)cc3C)C4)n2)cc1 (stereo not drawn)	4%	i	5%	i	-1%
COCCN1Cc2[nH]nc(-c3cccc(OC)c3)c2CC1=O	-4%[70.6 µM]	i	-2%[88.5 µM]	100µM*	?
CCN1CCC(OCCCNC(=O)CCC[C@H]2NC[C@@H]3C[C@H]2CN(Cc2ccccc2)C3)CC1	-14%	i	i	-6%	-16%
CN1CC(C(=O)N2CCC(c3ccccc3)CC2)NC1=O (stereo not drawn)	·	·	-1%[88.5 µM]	-1%[138 µM]	i
O=C(c1ccccc1)N1Cc2ccccc2CC2(CCN(Cc3ccccn3)C2)C1 (stereo not drawn)	·	·	?	-43%	-64%
CC1(c2ccccc2)N(Cc2ccc(O)cc2)C(=O)OC12CCN(Cc1c[nH]c3ccccc13)CC2 (stereo not drawn)	?	i	-17%	10µM*	?
SMILES	hNpr1 antagonist	FLuc inh	GPT2 inhibitor	NIH3T3 tox	HEK293 tox
CC(C)C(O)C1CCN(c2nccc(-c3cc(C(=O)O)ccn3)n2)CC1 (stereo not drawn)	0%	50µM*	-13%	-11%	-18%
c1cncc(-c2cc(-c3cccc(N4CCOCC4)c3)cn3cncc23)c1	-10%[70.6 µM]	i	-2%[88.5 µM]	?	?
COc1ccc(Nc2ccnc(N3CCN(C(=O)Cc4cccc(Cl)c4)CC3)n2)cc1	·	·	-6%	28µM*	?
O=c1[nH]c(C2CCCN(Cc3ccc(C(F)(F)F)cc3)C2)nn1-c1ccc(Cl)cc1 (stereo not drawn)	-14%	i	1%	-31%	0%
COc1ncccc1-c1cnc2[nH]cc(CC(=O)Nc3nc(C)cs3)c2c1	?	i	i	32µM*	35µM*
COCCN1Cc2ccc(NCC(C)C)nc2C(C)(C(=O)Nc2ccc(OC)cc2)C1 (stereo not drawn)	-10%[70.6 µM]	?	-19%[88.5 µM]	45µM*	?
Cc1nn(-c2ccccc2)c2c1C(C1CC1)N(C1CCN(C(=O)c3cccc(Cl)c3)C1)C2=O (stereo not drawn)	·	·	·	?	25µM*
Cn1nccc1C(=O)N1CCC2(CC1)CC(N(Cc1ccccc1)C1CC1)CCO2 (stereo not drawn)	-17%	i	i	-6%	?
O=C(NCC(F)F)C1CCN(c2nccc(Nc3ccccc3F)n2)CC1	·	·	-18%	-23%	?
COc1ccc(CN2Cc3cc(NC(=O)Cc4ccc(F)cc4)ccc3OC(C)C2=O)cc1 (stereo not drawn)	-13%	i	i	?	40µM*
O=C(CCc1conc1-c1ccccc1F)NCc1cccc(Br)c1	1%	i	i	?	-21%
CC(C)NC(=O)N1CCCC(c2noc(COc3ccccc3)n2)C1 (stereo not drawn)	-1%	i	i	-16%	-8%
C[C@@H]1C(=O)O[C@H]2[C@H]1CC[C@@]1(C)Cc3sc(NC(=O)CC(C)(C)C)nc3[C@@H](C)[C@H]21	-21%[70.6 µM]	20µM*	2%[88.5 µM]	?	32µM*
Cc1ccc(-c2ccccc2CN2CCN(C(=O)c3ccccc3Cl)CC2)cc1Cl	·	·	-13%	40µM*	40µM*
CC(C)c1nc(-c2ccc(OC3CCN(S(=O)(=O)Cc4ccccc4)C3)cc2)no1 (stereo not drawn)	?	?	-9%	?	?
Cc1cccc(N2CCN(C(=O)c3ccc4c(c3)N(C)C3CCCCN3C4=O)CC2)c1 (stereo not drawn)	0%	i	i	?	32µM*
COc1ccc(-c2ccccc2C(=O)N2CCCC2)nn1	·	·	·	3%[138 µM]	-3%[172 µM]
COc1ccccc1-n1c(=O)c(C(=O)NC2CCCC2)nc2cccnc21	·	·	-5%	-17%	0%
COc1ccc(Nc2ccc3c(n2)CN(Cc2nc4ccccc4s2)C(=O)CO3)cn1	?	?	i	?	50µM*
CN1Cc2ccc(NCc3ccccc3)nc2C(C)(C(=O)Nc2ccccc2)C1 (stereo not drawn)	-28%[70.6 µM]	i	-2%[88.5 µM]	45µM*	63µM*
C=CCCC(CN1CCSCC1)Oc1ncc(C)c(N(C)C)n1 (stereo not drawn)	-12%	i	-45%	?	?

Compound activity from PubChem BioAssay.
